Rows were chosen to be rich in hits. Some 4.1% of all compounds tested hit in one or more screens of this group.
MITF TRPM1 inh: reduces MITF-dependent TRPM1 promoter luciferase signal. 330,000 tested, 0.83% active. AID 488899. inhibition, % at 12.5 µM. SK-MEL-5 TRPM1 promoter luciferase, 24 h;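 active = mean inhibition across replicates of 60% or more, whatever share of single replicates reaches that level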
Shn3 inh set2: reduces Shn3 3'UTR luciferase signal in osteoblasts | Clone20 osteoblast Shn3 3'UTR firefly luciferase, 24 h | inhibition, % at 12.5 µM | 360,000 tested, 0.52% active;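 active = mean inhibition of at least 75% with every replicate also reaching 75%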;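 also: 0% = median of neutral control wells and 100% = pilot-screen positive control compound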
TWEAK Fn14 block: TWEAK-Fn14 signaling inhibition; AID 1159606; inhibition, % at 10 µM; TWEAK-stimulated Fn14 reporter cells, luciferase luminescence, 8 h; 360,000 tested, 2% active; in the data active = inhibition above about 50%
EBV LMP1 NFkB: reduces LMP1-driven NF-kappaB luciferase signal. LMP1-induced NF-kappaB luciferase reporter cells, luminescence. inhibition, % at 12.5 µM. 350,000 tested, 0.69% active; in the data active = inhibition above about 41%;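 also: 0% = neutral control wells and 100% = reference inhibitor control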
TROY signal inh: inhibitors of TROY-dependent NF-kB signaling | Q293 LMP1-TROYcd NF-kB luciferase reporter, 4 h | inhibition, % at 10 µM | 360,000 tested, 0.98% active | AID 1347056;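 active = compounds whose plate-normalised and pattern-corrected inhibition of the luciferase reporter signal at the single screening dose is 50% or more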
Peg3 prom inh-1: inhibitors of Peg3 promoter. HeLa PEG-Prom luciferase reporter, luminescence, overnight. inhibition, % at 20 µM. 360,000 tested, 1.7% active;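 active = inhibition of at least 50% at 20 µM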
Peg3 prom inh-2: Peg3 promoter inhibition confirmation; AID 602417; shares compounds with Peg3 prom inh-1; inhibition, % at 20 µM; HeLa PEG-Prom luciferase reporter, luminescence, overnight; 1,300 tested, 84% active;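 active = at 20 µM dose, 40% or more inhibition averaged across four replicates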
Starred values were filed as active, the others as inactive; ? = inconclusive; . = no result given.

SMILES	MITF TRPM1 inh	Shn3 inh set2	TWEAK Fn14 block	EBV LMP1 NFkB	TROY signal inh	Peg3 prom inh-1	Peg3 prom inh-2
COc1ccc(CCNC(=O)c2ccc3ccccc3n2)cc1OC	3	3	-3	18	-8	2	.
O=C(CCl)Nc1ccccc1Sc1ccc(Cl)cc1	64*	41	88*	11	-15	106*	85*
COc1ccccc1S(=O)(=O)N(C)C[C@H]1OCc2cn(nn2)CCCC(=O)N([C@@H](C)CO)C[C@@H]1C	.	2	-32	4	-25	20	.
CCOc1ccc(-c2c(C(=O)N/N=C/c3ccc(O)cc3)nnn2-c2nonc2N)cc1	5	6	9	-9	-1	4	.
Cc1ccc([C@@H]2[C@@H]3C(=O)N(C)C(=O)[C@@H]3[C@]3(C)C(=O)N(CCO)CC(=O)N23)o1	3	1	-17	0	1	1	.
CN1CCC(N(C)C(=O)/C=C/c2cn(-c3ccccc3)nc2-c2cccs2)CC1	?	-15	-12	-43	-14	77*	93*
NS(=O)(=O)c1ccc(CCNc2nn3c(-c4ccc(F)c(Cl)c4)cnc3s2)cc1	.	58	56*	.	42	67*	95*
O=c1[nH]c2ccccc2c(O)c1SCCO	3	-14	4	-11	-13	1	.
C=CCNC(=O)C1CCN(S(=O)(=O)c2cccs2)CC1	-6	-21	-19	-5	9	13	.
COc1cccc(-c2nc(-c3ccccn3)no2)c1OC	-78	-78	-2	-8	-38	-277	.
CCOC(=O)c1sc(NC(=O)Nc2ccc(Cl)cc2)nc1C	-88	-23	36	-28	-15	-196	.
C[C@@]12C(=O)Nc3cc(Cl)ccc3C(=O)N1[C@H]1c3cc(Cl)ccc3OC[C@@H]1[C@@H]2c1ccccc1	-4	27	37	2	9	56*	57*
Cc1ccc(S(=O)(=O)N2CCOCC2)cc1NC(=O)C(c1ccc(Cl)cc1)C(C)C (configuration not stated)	-16	-5	-18	-2	-14	22	.
CC(C)(c1ccccc1)c1ccc(OCC(O)CNC2CCN(Cc3ccccc3)CC2)cc1 (configuration not stated)	79*	37	-69	-13	21	107*	99*
COc1ccc(C(C)(C)C)cc1NC(=O)Nc1ccc2c(c1)OCO2	-8	-2	9	34	-7	-2	.
CC(=O)Nc1ccc(NC(=O)c2nc(S(=O)(=O)Cc3ccccc3)ncc2Cl)cc1	88*	95*	58*	-3	48	102*	96*
COc1ccc(C#Cc2ccc3c(=O)c4ccccc4n(C)c3c2)cc1	-19	.	.	-16	.	.	.
N#C/C(=C\c1cccc([N+](=O)[O-])c1)C(=O)NCc1cccnc1	6	2	3	0	-22	-21	.
CNC(=O)/C(=C\c1cccc(Oc2ccccc2)c1)NC(=O)c1ccccc1	8	18	-3	2	-20	27	.
O=C1C=C(O)CC(c2ccc(Cl)c(Cl)c2)C1 (configuration not stated)	-2	-3	16	1	-4	6	.
C=CCNc1nc(-c2cc3ccccc3o2)cs1	-6	-21	-17	2	-36	-170	.
Cc1nc(N2CCN(S(=O)(=O)c3ccccc3C#N)CC2)c2c(-c3ccccc3)csc2n1	39	0	31	-4	0	54*	62*
COc1cccc(/C=N/Nc2ncccc2[N+](=O)[O-])c1OC	40	.	100*	59*	75*	72*	62*
O=C(CO/N=C/c1ccccc1)Nc1c(F)c(F)c(F)c(F)c1F	3	-14	-11	-5	12	2	.
COc1ccc(NS(=O)(=O)c2ccc(C)c(C(=O)N3CC(C)OC(C)C3)c2)cc1 (configuration not stated)	-4	-23	-11	-1	1	9	.
SMILES	MITF TRPM1 inh	Shn3 inh set2	TWEAK Fn14 block	EBV LMP1 NFkB	TROY signal inh	Peg3 prom inh-1	Peg3 prom inh-2
O=C(COC(=O)C1=COCCO1)NCc1ccc(Cl)cc1Cl	.	1	-30	-3	-14	-2	.
O=C(/C=C/Nc1ccccc1Br)c1ccccn1	76*	90*	104*	74*	84*	90*	87*
Oc1c(Br)cc(Br)c2cccnc12	21	7	-85	16	25	50*	59*
Cc1ccc(Oc2ccc(NC(=O)Cn3ccsc3=N)cc2)cc1	15	-18	17	7	-39	53*	21
Cc1c(C#N)c(N)nc2c3c(sc12)NC(=O)CC3c1ccc(Cl)cc1 (configuration not stated)	31	67	15	18	11	68*	48*
CC(C)C(O)P(=O)(OCc1ccccc1)c1ccc(N(C)C)cc1 (configuration not stated)	-2	53	6	1	-4	10	.
Cc1nc(SCC(=O)O)c2oc3ccccc3c2n1	9	-12	-5	-7	-13	6	.
COc1c(O)cccc1/C=N/NC(=O)Cn1ccnc1C	9	-9	9	-15	-35	0	.
C=C(C)c1cccc(C(C)(C)NC(=O)N2CCN(C/C=C/c3ccccc3)CC2)c1	3	53	13	-11	-32	22	.
N#CC1=C(N)OC2=C(C(=O)CCC2)[C@]12C(=O)N(CC(N)=O)c1ccccc12	-1	-6	-14	-4	7	17	.
COC(=O)c1c(NC(=O)c2ccc([N+](=O)[O-])o2)sc2c1CCN(C(C)C)C2	63*	4	-32	39	-2	94*	69*
O=C(CN1CCN(Cc2ccccc2Cl)CC1)N=Nc1c(O)[nH]c2ccccc12	3	9	1	-3	-1	54*	48*
CCOc1ccccc1NC(=O)c1oc2ccccc2c1NC(=O)C1CCCO1 (configuration not stated)	-3	-18	2	-11	18	74*	40
COC(=O)c1c(N)sc(C(=O)NCCc2ccccc2)c1C	63*	31	99*	67*	76*	78*	65*
N/C(=N\OC(=O)c1ccccc1)C(C(=O)NOC(=O)c1ccccc1)C1CCCCC1 (configuration not stated)	5	59	-5	-50	-48	86*	97*
Cc1ccc(-c2nnc(Cc3ccc(Cl)cc3)o2)cc1	-41	-48	-59	-28	-58	-248	.
CCN(CC)CCC(c1ccc(N(C)C)cc1)c1c(OC)cc(OC)c2c(-c3ccccc3)cc(=O)oc12 (configuration not stated)	12	-30	11	2	13	84*	30
